From PubChem BioAssay (EPA / NIEHS)
Where “and” joins values, the source holds several entries; their conditions need not be identical. Equal entries are not always repeated. More than one record can exist for a structure, and the calls need not agree. Calls of active or inactive are those of the source. Rule for the calls: active = hit-call score of the fitted dose curve at least 0.9, where 1 is the maximum; inactive = score below 0.9.

Assays:
[1] = APR_HepG2_P-H2AX_72hr: Apredica 72-hour HepG2 Assay for H2AX Phosphorylation (AID 2282916); conditions: imaging, actives raise or lower the signal;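 note: phospho-histone H2A.x immunostain intensity per cell marking DNA damage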
Procedure, shortened: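 Human hepatoma HepG2 cells are dosed across ten concentrations (0.39 to 200 uM, 0.5% v/v DMSO) and incubated 72 hr. Phospho-histone H2A.x is then detected by antibody staining alongside c-Jun and Hoechst, and quantified by automated fluorescence imaging.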

[2] = APR_HepG2_MitoticArrest_72hr: Apredica 72-hour HepG2 Assay for Mitotic Arrest (AID 2282918); conditions: high-content imaging, actives raise or lower the signal
Procedure, shortened: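 HepG2 cells treated 72 h at 0.39–200 uM, 0.5% DMSO final; formaldehyde-fixed, stained with Hoechst 33342 and phospho-histone H3 antibody, imaged by high-content fluorescence; bidirectional fit versus DMSO.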

[3] = APR_HepG2_MicrotubuleCSK_72hr: Apredica 72-hour HepG2 Assay for Microtubule CSK Stabilty (AID 2282919); conditions: HepG2 microtubule cytoskeleton, high-content imaging, actives raise or lower the signal
Procedure, shortened: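 Ten-point dosing (0.39–200 uM, 0.5% DMSO) of HepG2 for 72 hr, with taxol as the cytoskeletal positive control. The cells were formaldehyde-fixed and then stained with alpha-tubulin/Cy5 and Hoechst. Imaging at 20x used a −2 um Z offset for tubulin.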

[4] = APR_HepG2_P-H2AX_24hr: Apredica 24-hour HepG2 Assay for H2AX Phosphorylation (AID 2282920); conditions: high-content imaging, actives raise or lower the signal
Procedure, shortened: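 HepG2 cells dosed 24 h at 0.39–200 uM (10 points, duplicate, 0.5% DMSO final). Formaldehyde-fixed and permeabilized, then immunostained for phospho-H2A.x with Hoechst. Fluorescence quantified by high-content imaging, fitted bidirectionally versus DMSO.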

[5] = APR_HepG2_StressKinase_72hr: Apredica 72-hour HepG2 Assay for Stress Kinase (AID 2282921); conditions: HepG2 stress kinase (phospho-c-Jun) imaging, actives raise or lower the signal
Procedure, shortened: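 After a 72 h compound treatment spanning 0.39 to 200 uM, formaldehyde-fixed cells are labelled for phosphorylated c-Jun and nuclei, imaged by automated fluorescence microscopy, and activity is fitted in both directions relative to DMSO controls.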

[6] = APR_HepG2_StressKinase_24hr: Apredica 24-hour HepG2 Assay for Stress Kinase (AID 2282922); conditions: HepG2 stress kinase (phospho-c-Jun) imaging, actives raise or lower the signal
Procedure, shortened: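 After 24 hr compound treatment (up to 200 uM, final DMSO 0.5% v/v), HepG2 cells are fixed and multiplex-labeled; phospho-c-Jun intensity is captured by high-content fluorescence imaging and analyzed relative to DMSO.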

[7] = APR_HepG2_p53Act_72hr: Apredica 72-hour HepG2 Assay for p53 Activation (AID 2282923); conditions: high-content imaging, actives raise or lower the signal;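 note: average cellular p53 protein immunofluorescence intensity in HepG2 cells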
Procedure, shortened: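 Imaging-based endpoint: after 72 hr compound exposure (up to 200 uM, 0.5% DMSO), fixed and permeabilized monolayers were labelled with anti-p53 antibody and imaged; signal change in either direction was fitted relative to DMSO controls.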

[8] = APR_HepG2_MitoMass_72hr: Apredica 72-hour HepG2 Assay for Mitochondrial Mass (AID 2282924); conditions: high-content imaging, actives raise or lower the signal;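 note: MitoTracker Red CMXRos stain intensity per cell imaged as mitochondrial mass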
Procedure, shortened: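 Steps: treat HepG2 72 hr (0.39–200 uM, duplicate wells); load MitoTracker Red CMXRos, 250 nM, 30 min; fix with 3.7% formaldehyde, permeabilise with 0.5% Triton X-100; capture images, nuclei via Hoechst 33342; fit bidirectionally against DMSO.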

[9] = APR_HepG2_NuclearSize_72hr: Apredica 72-hour HepG2 Assay for Nuclear Size (AID 2282925); conditions: high-content imaging, actives raise or lower the signal
Procedure, shortened: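 Compounds (0.39–200 uM, final DMSO 0.5%) were applied to HepG2 for 72 hr. Cells were then formaldehyde-fixed, permeabilized and labelled with Hoechst 33342. Nuclear diameter was quantified from six images per well.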

[10] = ATG_CRE_CIS: Attagene CIS-FACTORIAL HepG2 Assay for human cAMP Responsive Element (CRE) binding protein 3 (AID 2282926); conditions: HepG2 CRE cis-reporter, Attagene multiplexed mRNA; actives raise or lower the signal
Procedure, shortened: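 Induced reporter mRNA from a CRE cis element, measured in HepG2 among many multiplexed units at 24 h. Detection used RT-PCR plus capillary electrophoresis of fluorescent fragments; DMSO served as negative control.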

[11] = ATG_DR4_LXR_CIS: Attagene CIS-FACTORIAL HepG2 Assay for human Liver X Receptor (LXR), DR4 submotif (AID 2282929); conditions: HepG2 Attagene DR4 cis-reporter, mRNA transcription; actives raise or lower the signal
Procedure, shortened: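 HepG2 cells transiently transfected with cis-promoter-driven multiplexed reporter units (DR4 element) were dosed for 24 h. Reporter mRNA was quantified by RT-PCR, fluorescent primer extension, HpaI digestion and capillary electrophoresis; bidirectional fitting versus DMSO baseline.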

[12] = biological target: Aryl hydrocarbon receptor (Homo sapiens) (UniProt P35869); assay: ATG_Ahr_CIS: Attagene CIS-FACTORIAL HepG2 Assay for human Aryl Hydrocarbon Receptor (Ahr) (AID 2282930); conditions: HepG2 AhR cis-factorial reporter transcription; actives raise or lower the signal
Procedure, shortened: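 Following 24 h of chemical dosing, transfected HepG2 liver cells with cis-driven reporter units were lysed for RNA; reporter mRNA was quantified via RT-PCR and capillary electrophoresis, and responses fitted bidirectionally from DMSO.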

[13] = ATG_AP_1_CIS: Attagene CIS-FACTORIAL HepG2 Assay for human Activator Protein 1 (AP-1) (AID 2282931); conditions: HepG2 Attagene cis-factorial AP-1 reporter mRNA; actives raise or lower the signal
Procedure, shortened: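 HepG2 cells transiently transfected with cis-element-driven multiplex reporter units; 24 h compound exposure. Reporter mRNA quantified by RT-PCR, FAM-labelled fragments resolved by capillary electrophoresis; bidirectional fit versus DMSO baseline.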

[14] = ATG_BRE_CIS: Attagene CIS-FACTORIAL HepG2 Assay for human Bone Morphogenetic Protein (BMP) Response Element (BRE) (AID 2282933); conditions: HepG2 BMP response element reporter, Attagene transcription factor profiling; actives raise or lower the signal
Procedure, shortened: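 Gain- or loss-of-signal was derived by bidirectional fitting against DMSO controls. The signal came from reporter mRNA, measured by RT-PCR and capillary electrophoresis, in HepG2 cells transiently carrying multiple reporter units and dosed for 24 h.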

[15] = biological target: Retinoic acid receptor alpha (Homo sapiens) (UniProt P10276); assay: ATG_DR5_RAR_CIS: Attagene CIS-FACTORIAL HepG2 Assay for human Retinoic Acid Receptor Alpha (RARE), DR5 submotif (AID 2282934); conditions: HepG2 Attagene cis-factorial RARE DR5 reporter, mRNA; actives raise or lower the signal
Procedure, shortened: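 Transfected HepG2 reporter cells are exposed to chemicals for 24 h. Then RNA is extracted and the DR5 element reporter transcript is measured by RT-PCR and capillary electrophoresis, with bidirectional curve fitting relative to DMSO.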

[16] = biological target: Transcription factor E2F1 (Homo sapiens) (UniProt Q01094); assay: ATG_E2F_CIS: Attagene CIS-FACTORIAL HepG2 Assay for human E2F Transcription Factor 1 (AID 2282935); conditions: HepG2 Attagene cis-reporter, E2F reporter RNA transcripts; actives raise or lower the signal
Procedure, shortened: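 First, HepG2 cells were transfected with reporter transcription units. Next, they were dosed for 24 h. Then RNA was isolated, converted to cDNA, PCR-amplified, FAM-labeled, HpaI-digested and analyzed by capillary electrophoresis.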

[17] = APR_HepG2_MitoMembPot_72hr: Apredica 72-hour HepG2 Assay for Mitochondrial Membrane Potential (AID 2282917); conditions: imaging, actives raise or lower the signal
Procedure, shortened: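 HepG2 cells exposed 72 h to compounds at 0.39–200 uM (0.5% v/v DMSO, duplicates); MitoTracker Red CMXRos 250 nM loaded 30 min before 3.7% formaldehyde fixation, imaged by HCS fluorescence. Bidirectional fit versus DMSO.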

[18] = ATG_CMV_CIS: Attagene CIS-FACTORIAL HepG2 Assay for human CMV (Internal Marker) (AID 2282928); conditions: HepG2 CMV promoter reporter, transcription factor profiling; actives raise or lower the signal;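 note: endpoint acts as a background internal control marker rather than a target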
Procedure, shortened: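 24 h chemical treatment, HepG2 with transient multi-reporter transfection; RNA → oligo(dT) RT → PCR → 6-FAM extension → HpaI digest → CE fluorescence. Bidirectional fit, DMSO negative control.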

[19] = ATG_AP_2_CIS: Attagene CIS-FACTORIAL HepG2 Assay for human Activator Protein 2 (AP-2) (AID 2282932); conditions: HepG2 AP-2 cis-reporter, Attagene transcription factor profiling; actives raise or lower the signal
Procedure, shortened: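 Cells (HepG2) transfected with promoter-driven reporter constructs, treated 24 h. Total RNA reverse-transcribed, reporter cDNA PCR-amplified, FAM-labelled by primer extension, digested, resolved by capillary electrophoresis. Activity fitted both directions versus DMSO.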

Measured: AC50

Chain of Transcription factor E2F1 (Homo sapiens) (Q01094 whole entry, looked up): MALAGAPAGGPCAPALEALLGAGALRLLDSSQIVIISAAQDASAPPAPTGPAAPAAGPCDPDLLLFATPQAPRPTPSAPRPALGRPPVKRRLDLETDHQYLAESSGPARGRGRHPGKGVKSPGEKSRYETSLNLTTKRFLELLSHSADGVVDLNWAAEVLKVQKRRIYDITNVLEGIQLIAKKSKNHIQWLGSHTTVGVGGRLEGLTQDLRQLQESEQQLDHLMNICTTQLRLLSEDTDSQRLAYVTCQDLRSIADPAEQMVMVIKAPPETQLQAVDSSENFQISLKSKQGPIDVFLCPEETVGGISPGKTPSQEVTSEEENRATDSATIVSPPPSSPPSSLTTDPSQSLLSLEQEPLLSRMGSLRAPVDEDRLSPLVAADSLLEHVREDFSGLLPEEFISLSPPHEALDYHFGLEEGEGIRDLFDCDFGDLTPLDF
Chain of Aryl hydrocarbon receptor (Homo sapiens) (P35869 whole entry, looked up): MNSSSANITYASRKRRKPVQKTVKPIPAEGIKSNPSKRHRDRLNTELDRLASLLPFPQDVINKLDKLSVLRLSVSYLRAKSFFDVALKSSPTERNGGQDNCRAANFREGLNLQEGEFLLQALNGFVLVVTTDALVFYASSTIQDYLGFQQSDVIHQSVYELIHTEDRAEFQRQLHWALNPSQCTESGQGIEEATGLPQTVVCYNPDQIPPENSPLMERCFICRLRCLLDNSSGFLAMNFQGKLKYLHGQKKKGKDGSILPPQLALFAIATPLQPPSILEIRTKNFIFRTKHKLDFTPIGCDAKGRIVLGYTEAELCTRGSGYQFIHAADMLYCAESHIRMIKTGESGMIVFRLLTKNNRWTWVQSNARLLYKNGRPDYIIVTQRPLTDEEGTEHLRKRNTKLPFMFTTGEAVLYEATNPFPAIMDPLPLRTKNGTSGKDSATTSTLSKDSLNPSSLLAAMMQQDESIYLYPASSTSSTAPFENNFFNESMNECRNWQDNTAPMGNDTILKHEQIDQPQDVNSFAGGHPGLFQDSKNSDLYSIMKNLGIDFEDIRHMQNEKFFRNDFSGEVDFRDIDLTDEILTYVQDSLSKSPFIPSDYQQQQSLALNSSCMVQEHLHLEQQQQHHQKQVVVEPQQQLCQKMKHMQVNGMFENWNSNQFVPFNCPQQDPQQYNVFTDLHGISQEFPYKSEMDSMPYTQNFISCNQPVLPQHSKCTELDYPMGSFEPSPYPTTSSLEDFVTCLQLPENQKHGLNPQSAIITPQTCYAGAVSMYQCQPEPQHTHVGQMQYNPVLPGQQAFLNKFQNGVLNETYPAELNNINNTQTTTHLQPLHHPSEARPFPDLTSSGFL
Chain of Retinoic acid receptor alpha (Homo sapiens) (P10276 whole entry, looked up): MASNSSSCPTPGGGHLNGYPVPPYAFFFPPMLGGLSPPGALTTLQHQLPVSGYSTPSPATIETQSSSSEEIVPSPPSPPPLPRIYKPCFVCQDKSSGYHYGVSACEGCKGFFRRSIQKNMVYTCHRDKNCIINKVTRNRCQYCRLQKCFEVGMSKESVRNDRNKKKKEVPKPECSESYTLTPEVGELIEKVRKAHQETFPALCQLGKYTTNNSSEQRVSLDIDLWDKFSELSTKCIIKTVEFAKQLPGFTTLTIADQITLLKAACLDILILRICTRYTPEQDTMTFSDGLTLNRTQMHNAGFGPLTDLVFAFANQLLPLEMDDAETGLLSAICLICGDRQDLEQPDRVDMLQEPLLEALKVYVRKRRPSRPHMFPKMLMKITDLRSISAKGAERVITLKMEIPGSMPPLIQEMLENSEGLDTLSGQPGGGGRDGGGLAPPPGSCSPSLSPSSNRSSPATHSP

CC(C)(c1ccc(O)cc1)c1ccc(O)cc1
inactive: [1] | [2] | [3] | [4] | [5] | [6] | [7] | [8] | [9] | [10] | [11] | [12] | [13] | [14] | [15] | [16]
active: [1] 114 µM and 105 µM | [4] 170 µM and 110 µM | [5] 102 µM | [8] 122 µM | [10] 64.3 µM and 25.5 µM and 22.7 µM | [12] 26.9 µM and 49.5 µM and 23.6 µM | [14] 155 µM

CCOC(=O)NCCOc1ccc(Oc2ccccc2)cc1
active: [17] 78.2 µM | [3] 79.4 µM | [18] 13.1 µM | [11] 89.6 µM | [14] 27.9 µM
inactive: all other assays above

COC(=O)c1c(Cl)nn(C)c1S(=O)(=O)NC(=O)Nc1nc(OC)cc(OC)n1
not listed: [18] | [19]
inactive: all other assays above
